In PubChem BioAssay (Tox21) one finds Potency and outcome data, which are given here for nine molecules.

Values joined by “and” are separate entries in the source; they are usually repeats but may differ in a detail not shown here. Identical values can stand only once. Inconclusive results are not listed. Where a structure was tested more than once in an assay, its records may differ in their call. Active and inactive are the calls of the source. Unless noted, calls follow the shape of the dose curve; as a rule, active = well fitted curve in the direction sought with a large enough effect in the repeat runs; inconclusive = weak or mixed curves; inactive = no such curve, though single readings can be large; an effect the other way counts as inactive or inconclusive.

The nature of assay [1]: A CellTox Green Cytotoxicity Assay to monitor cytotoxicity in HEK293 cells - 32 hour (AID 1224881). Also: nearly all actives have a fitted effect of over 40% in size. The gist of the method: (§1)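 Fluorescence from a DNA-binding dye excluded by viable cells was measured repeatedly in the same HEK293 wells (600 cells/well) during continuous compound exposure at 37 C. Each assay gives one read point: 0, 8, 16, 24, 32 or 40 h.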
Assay [2] can be described thus: A CellTox Green Cytotoxicity Assay to monitor cytotoxicity in HepG2 cells - 0 hour (AID 1224882). Also: nearly all actives have a fitted effect of over 35% in size. In outline: (§2)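 Real-time cytotoxicity: fluorescence of a cell-impermeant cyanine dye binding DNA of dead HepG2 cells, measured repeatedly (0–40 h) during compound exposure at 37 C. Cells seeded 600/well with reagent, dosed after 5 h.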
A short description of assay [3]: A CellTox Green Cytotoxicity Assay to monitor cytotoxicity in HepG2 cells - 32 hour (AID 1224883). Also: nearly all actives have a fitted effect of over 50% in size. In outline:
as §2

Assay [4] can be described thus: qHTS RealTime-Glo MT Cell Viability Assay in HEK293 cells - 8 hour (AID 1224887). Also: top concentration of the series differs between compounds; nearly all actives have a fitted effect of over 50% in size. The gist of the method:
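Luminescence, which tracks viable cell number through reduction of the prosubstrate to a NanoLuc substrate, was read over continuous 37 C culture. Cells (600/well) were premixed with reagent and rested 5 h before 23 nL of compound in DMSO was pinned.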

Assay [5] is described as follows: A CellTox Green Cytotoxicity Assay to monitor cytotoxicity in HEK293 cells - 16 hour (AID 1224888). Also: nearly all actives have a fitted effect of over 35% in size. In outline:
as §1

Assay [6] is described as follows: qHTS RealTime-Glo MT Cell Viability Assay in HepG2 cells - 0 hour (AID 1224889). Also: nearly all actives have a fitted effect of over 50% in size. In outline:
(§3)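 Luminescence read-out: viable HepG2 cells reduce a prosubstrate to a NanoLuc substrate, giving a signal proportional to live cell number. Reads taken at 0, 8, 16, 24, 32 and 40 h of compound exposure at 37 C.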

The nature of assay [7]: A CellTox Green Cytotoxicity Assay to monitor cytotoxicity in HepG2 cells - 8 hour (AID 1224890). Also: nearly all actives have a fitted effect of over 45% in size. The gist of the method: as §2
A short description of assay [8]: qHTS assay to identify small molecule antagonists of the estrogen receptor alpha (ER-alpha) signaling pathway using the BG1 cell line in the presence of 0.1 nM 17-beta-estradiol - cell viability counter screen (AID 1259241). Also: nearly all actives have a fitted effect of over 40% in size. In outline:
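Following 5 days in phenol red-free medium with charcoal-stripped serum, VM7Luc4E2 cells received test compounds alongside 0.1 nM 17beta-estradiol (final) at 37C for 22 hr. Live cells were then quantified via protease-substrate fluorescence.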

A short description of assay [9]: qHTS assay to identify small molecule antagonists of the androgen receptor (AR) signaling pathway using the MDA cell line in the presence of 0.5 nM R1881 - cell viability counter screen (AID 1259242). Also: nearly all actives have a fitted effect of over 45% in size. The gist of the method:
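Live-cell protease activity was measured by CellTiter-Fluor fluorescence after 30 min. Before that, MDA-kb2 MMTV-luciferase cells had 16 hr at 37C without CO2, exposed to test compounds and 0.5 nM R1881 final.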

Assay [10] addresses Estrogen receptor (Homo sapiens) (UniProt P03372). Description: qHTS assay to identify small molecule antagonists of the estrogen receptor alpha (ER-alpha) signaling pathway using the BG1 cell line in the presence of 0.1 nM 17-beta-estradiol (AID 1259244). Also: nearly all actives have a fitted effect of over 50% in size. In outline:
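Luciferase luminescence (ONE-Glo, 30 min at room temperature) was read after 22 hr at 37C exposure to compounds plus 17beta-estradiol at 0.1 nM final. Cells were VM7Luc4E2 with endogenous ER-alpha and an ERE-driven luciferase, pre-cultured 5 days in hormone-depleted medium.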

Assay [11] is described as follows: qHTS assay to identify small molecule HDAC inhibitors - cell viability counter screen (AID 1259365). The gist of the method:
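HCT-116 wild-type, overnight attachment; 2hr drug exposure, 37C; CellTiter-Glo luminescent ATP readout after 30min RT.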

Assay [12] is described as follows: qHTS assay to identify small molecule agonists of the sonic hedgehog signaling (Shh) pathway - cell viability counter screen (AID 1259366). Also: nearly all actives have a fitted effect of over 50% in size. The gist of the method:
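Compounds in DMSO were pin-transferred onto 3T3 Gli1-Luc cells that had settled 4hr; plates then stood 24hr at 37C and 5% CO2. One hour before the end, CellTiter-Fluor was added and fluorescence recorded.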

Assay [13] can be described thus: qHTS assay to identify small molecule antagonists of the sonic hedgehog signaling (Shh) pathway - cell viability counter screen (AID 1259367). Also: nearly all actives have a fitted effect of over 55% in size. In outline: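 Cytotoxicity was assessed in parallel with Shh reporter activity by measuring live-cell protease fluorescence (CellTiter-Fluor) in NIH/3T3 cells stably carrying Gli1-Luc, treated with compound under conditioned medium stimulation for 23 hr plus 1 hr reagent incubation.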

A short description of assay [14]: qHTS assay to identify small molecule agonists of the sonic hedgehog signaling (Shh) pathway (AID 1259368; calls by dose curve;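 also: NIH/3T3-derived 3T3Gli1-Luc cells carrying a stable Gli1-driven firefly luciferase reporter; series mostly up to about 92 µM; nearly all actives have a fitted effect of over 15% in size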). In outline:
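Luminescence was read after 30 min at room temperature with luciferase reagent. Before that, 3T3Gli1-Luc cells (NIH/3T3 clone, stable Gli1-Luc reporter; 2,000/well) were exposed to compounds for 24 hr at 37C, 5% CO2, compounds being added 4 hr post-plating.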

A short description of assay [15]: qHTS RealTime-Glo MT Cell Viability Assay in HEK293 cells - 24 hour (AID 1224886). Also: nearly all actives have a fitted effect of over 50% in size. Also: potency is read from the fitted curve at half-maximal effect. The gist of the method:
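Nonlytic real-time viability readout: viable cells convert prosubstrate to NanoLuc substrate, giving luminescence proportional to live cell number. HEK293, 600 cells/well, compound added after 5 h, continuous culture at 37 C.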

Assay [16] is described as follows: qHTS RealTime-Glo MT Cell Viability Assay in HepG2 cells - 16 hour (AID 1224885). Also: nearly all actives have a fitted effect of over 50% in size. The gist of the method: as §3
Assay [17] is described as follows: qHTS assay to identify small molecule phospholipidosis (PLD) inducers (AID 1259344; active = well fitted curve in the direction sought with a large enough effect; an effect the other way counts as inactive or inconclusive). In outline: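 Cells (HepG2, 900 per well) attach for 4 h, receive LipidTOX Red and compound together, incubate 24 h at 37 C, are fixed 30 min with paraformaldehyde/Hoechst, then imaged at one site per well.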
Assay [18] can be described thus: qHTS assay to identify small molecule HDAC inhibitors (AID 1259364). Also: top concentration of the series differs between compounds; nearly all actives have a fitted effect of over 45% in size. In outline: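 Luminescence read after 30 min room-temperature HDAC-Glo incubation measures cellular class I/II HDAC activity. Compounds were applied for 2 hr at 37 C to HCT-116 wild-type cells seeded the day before.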
Assay [19] concerns the target Androgen receptor (Homo sapiens) (UniProt P10275). Description: qHTS assay to identify small molecule antagonists of the androgen receptor (AR) signaling pathway using the MDA cell line in the presence of 0.5 nM R1881 (AID 1259243). Also: nearly all actives have a fitted effect of over 50% in size. The gist of the method:
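Luminescent reporter readout (ONE-Glo, 30 min, room temperature) after 16 hr co-treatment of MDA-kb2 cells with test compounds and 0.5 nM R1881 final, at 37C without CO2. The MMTV-driven luciferase responds to both AR and GR.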

Chain of Estrogen receptor (Homo sapiens) (P03372 whole entry, looked up): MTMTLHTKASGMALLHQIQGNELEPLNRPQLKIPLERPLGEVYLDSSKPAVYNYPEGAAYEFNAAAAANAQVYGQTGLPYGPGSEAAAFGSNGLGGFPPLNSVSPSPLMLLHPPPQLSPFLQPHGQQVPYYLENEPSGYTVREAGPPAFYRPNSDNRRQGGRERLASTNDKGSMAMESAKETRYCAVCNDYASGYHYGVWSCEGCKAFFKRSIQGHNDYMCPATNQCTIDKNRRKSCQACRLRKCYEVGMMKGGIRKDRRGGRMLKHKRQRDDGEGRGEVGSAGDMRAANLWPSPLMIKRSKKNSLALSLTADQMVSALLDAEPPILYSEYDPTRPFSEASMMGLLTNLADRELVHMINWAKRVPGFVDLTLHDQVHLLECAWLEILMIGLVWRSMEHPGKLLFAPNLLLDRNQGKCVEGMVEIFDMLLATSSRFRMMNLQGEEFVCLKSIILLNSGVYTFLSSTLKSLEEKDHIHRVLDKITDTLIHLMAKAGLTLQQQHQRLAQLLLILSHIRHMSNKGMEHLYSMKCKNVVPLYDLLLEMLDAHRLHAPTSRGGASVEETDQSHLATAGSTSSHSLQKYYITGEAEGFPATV
Chain of Androgen receptor (Homo sapiens) (P10275 whole entry, looked up): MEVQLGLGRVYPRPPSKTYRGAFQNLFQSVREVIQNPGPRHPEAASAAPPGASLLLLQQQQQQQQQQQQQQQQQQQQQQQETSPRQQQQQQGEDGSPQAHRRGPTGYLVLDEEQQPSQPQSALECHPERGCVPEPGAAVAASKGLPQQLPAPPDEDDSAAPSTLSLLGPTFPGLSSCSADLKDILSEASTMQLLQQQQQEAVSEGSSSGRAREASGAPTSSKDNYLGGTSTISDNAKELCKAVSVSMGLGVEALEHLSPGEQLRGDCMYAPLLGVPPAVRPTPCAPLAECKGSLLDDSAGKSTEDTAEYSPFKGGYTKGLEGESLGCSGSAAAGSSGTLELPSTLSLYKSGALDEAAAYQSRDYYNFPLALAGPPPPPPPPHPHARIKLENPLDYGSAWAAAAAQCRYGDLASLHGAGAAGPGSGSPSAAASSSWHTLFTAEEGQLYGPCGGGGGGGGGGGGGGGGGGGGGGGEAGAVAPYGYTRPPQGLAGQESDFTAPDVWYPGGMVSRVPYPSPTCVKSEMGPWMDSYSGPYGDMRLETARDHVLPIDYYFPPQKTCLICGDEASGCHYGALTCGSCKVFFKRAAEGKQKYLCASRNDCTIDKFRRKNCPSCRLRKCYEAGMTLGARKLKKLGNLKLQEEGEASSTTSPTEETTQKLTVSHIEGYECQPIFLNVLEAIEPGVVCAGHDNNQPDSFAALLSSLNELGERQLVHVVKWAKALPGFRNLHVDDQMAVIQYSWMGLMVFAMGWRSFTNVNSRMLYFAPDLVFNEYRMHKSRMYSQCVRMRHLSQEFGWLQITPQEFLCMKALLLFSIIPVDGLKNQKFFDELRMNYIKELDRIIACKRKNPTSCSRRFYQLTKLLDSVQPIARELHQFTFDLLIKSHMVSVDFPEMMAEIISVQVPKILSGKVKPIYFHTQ

For `CCCCCCCO`, the Potency result in assay [1], in [3], in assay [4], in [5], in [6] and in assay [8] was “inactive” in each case. For the same molecule, the Potency entry in assay [9], in assay [10], in assay [12] and in assay [13] was “inactive” throughout. Further, the outcome in [2], in assay [7], in assay [11] and in assay [14] was inactive.
Consider `CCCCCCO`, for which the Potency result in assay [1], in assay [3], in [15], in assay [4], in [6] and in assay [8] was “inactive” each time. The Potency entry in [9], in assay [10] and in assay [13] was “inactive” throughout. The outcome in assay [2], in assay [7], in [11] and in assay [14] was inactive.
Regarding `CC(C)(Oc1ccc(CCNC(=O)c2ccc(Cl)cc2)cc1)C(=O)O`, the Potency entry in assay [1], in [3], in assay [16], in [4], in [6] and in assay [8] was “inactive” each time. Further, the Potency entry in assay [9], in assay [10], in assay [18], in assay [12] and in assay [13] was “inactive” each time. In addition, the outcome in assay [2], in assay [7], in [17], in [11] and in assay [14] was inactive.
`CCNc1ccccc1`: the Potency result in [1], in assay [3], in assay [4], in [5], in assay [6] and in assay [8] was “inactive” throughout. Also, the Potency entry in assay [9], in assay [19], in assay [18] and in assay [13] was “inactive” each time. The molecule was called inactive in [2], in assay [7], in assay [11] and in assay [14].
Turning to `CNC(=S)N(C)C`, the Potency result in assay [1], in assay [3], in assay [4], in assay [6], in assay [8] and in assay [9] was “inactive” each time. Moreover, the Potency result in assay [10], in assay [18], in assay [12] and in [13] was “inactive” each time. The molecule was called inactive in [2], in assay [7], in [11] and in assay [14]. The Potency entry in assay [15] is “inactive and 13 µM (active)”.
`O=C(O)CCCCCCCCC(=O)O`: the Potency entry in assay [1], in assay [3], in assay [16], in [4], in assay [5] and in assay [6] was “inactive” throughout. In addition, the Potency result in assay [8], in assay [9], in assay [12] and in assay [13] was “inactive” in each case. The result in assay [2], in assay [7], in assay [11] and in [14] was inactive.
Consider `Clc1ccccn1`, for which the Potency result in [1], in [3], in [16], in assay [15], in [4] and in assay [5] was “inactive” in each case. Further, the Potency result in assay [6], in assay [8], in [9] and in assay [13] was “inactive” throughout. Also, the molecule was called inactive in [2], in assay [7], in assay [11] and in [14].
`CCCCCC(=O)O`: the Potency result in assay [1], in [3], in assay [16], in [15], in assay [4] and in assay [6] was “inactive” in each case. Moreover, the Potency result in [8], in assay [9], in assay [19], in [10], in assay [18] and in [13] was “inactive” in each case. For the same molecule, the molecule was called inactive in assay [2], in [7], in [11] and in assay [14].
In the case of `CCO[Si](CCCN)(OCC)OCC`, the Potency entry in [1], in assay [3], in assay [16], in assay [4], in assay [5] and in assay [6] was “inactive” each time. For the same molecule, the Potency entry in assay [8], in assay [9], in assay [10], in assay [18], in [12] and in assay [13] was “inactive” throughout. In addition, the call in assay [2], in [7], in [11] and in assay [14] was inactive.
